From PubChem BioAssay (NCI) come the findings set out here.

Among the test systems are HCT-15 colon; HT29 colon; SNB-75 CNS; SNB-19 CNS; U251 CNS; PC-3 prostate; SK-MEL-5 melanoma; UACC-62 melanoma; LOX IMVI melanoma; SK-MEL-28 melanoma; EKVX NSCLC; SN12C renal; UO-31 renal; TK-10 renal; ACHN renal; CAKI-1 renal; A498 renal; MOLT-4 leukemia; CCRF-CEM leukemia; SK-MEL-2 melanoma.
What all share (assay): NCI-60 one-dose screen, 48 h (100 = growth as untreated, 0 = no growth, -100 = all killed)
Conditions in all cases: 10 µM unless noted

SMILES strings stand for the structures. This is part of a sample that, as a whole, favours compounds with a hit. Of some 83,000 tested, about 20% had one in any assay.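 Single-concentration screen, 48 h exposure, 96-well plates. Endpoint: percent growth. Below 10 = active.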 A number with no mark means an inactive call. Active and inactive are the calls of the source.

In the case of `N[C@H]1CCC[C@@H]1NCCCCN1C(=O)c2cccc3cccc(c23)C1=O`, the growth is 83.6% with HCT-15 colon; 26.2% in the assay on HT29 colon; 75.7% in the assay on SNB-75 CNS; 77% with SNB-19 CNS; 63% in the assay on U251 CNS; 55% in the assay on PC-3 prostate. Further, the growth in the assay with SK-MEL-5 melanoma is 91.6%; in the assay on UACC-62 melanoma, 95.7%; in the assay with LOX IMVI melanoma it was 26.1%; with SK-MEL-28 melanoma, 90.3%; with EKVX NSCLC, 84.6%; in the assay on SN12C renal, 63.9%. The growth with UO-31 renal was 60.3%; with TK-10 renal, 65.8%; with ACHN renal, 44.9%; with CAKI-1 renal, 84.4%; in the assay with A498 renal, 40.5%; with MOLT-4 leukemia it was 20.2%.

On to `Nc1ccn(C2OC(F)(CO)C(O)C2F)c(=O)n1` (stereo not drawn), for which the growth was 63.1% in the assay with HCT-15 colon; 48.3% in the assay with HT29 colon; 68.3% in the assay with SNB-75 CNS; 36.8% with SNB-19 CNS; 29.8% with U251 CNS; 50.1% in the assay with PC-3 prostate. Also, the growth with SK-MEL-5 melanoma is 47.4%; in the assay on UACC-62 melanoma, 49.3%; in the assay on LOX IMVI melanoma, 73.1%; in the assay with SK-MEL-28 melanoma, 74.3%; in the assay on EKVX NSCLC, 81.4%; with SN12C renal, 36.4%. Further, the growth with UO-31 renal is 10.7%; in the assay on TK-10 renal, 75.8%; with ACHN renal it was 2.4% (active); with CAKI-1 renal, 35.6%; with A498 renal, 50.2%; in the assay on CCRF-CEM leukemia, 25%. For the same molecule, the growth with MOLT-4 leukemia was 18.8%.

Regarding `COc1ccc(/C=C2\C=C(c3ccccc3)N(CCc3ccccc3)C2=O)cc1OC`, the growth in the assay on HCT-15 colon is 60.9%; in the assay on HT29 colon, 38.6%; in the assay on SNB-75 CNS it was -7.78% (active); with SNB-19 CNS it was 43.3%; in the assay on U251 CNS, 15.9%; in the assay on PC-3 prostate it was 54.4%. Also, the growth in the assay with SK-MEL-5 melanoma is 38.5%; in the assay on UACC-62 melanoma, 54.5%; in the assay with LOX IMVI melanoma it was 2.28% (active); with SK-MEL-28 melanoma it was 76.7%; with EKVX NSCLC, 56.1%; in the assay with SN12C renal, 53%. In addition, the growth in the assay on UO-31 renal is -47.5% (active); with TK-10 renal, -3.91% (active); in the assay on ACHN renal, -32.5% (active); in the assay with CAKI-1 renal, 62%; in the assay on A498 renal it was -75.4% (active); with CCRF-CEM leukemia it was 57.6%. In addition, in the assay on MOLT-4 leukemia, the growth was 34%.

For the molecule `C[C@@H]1C(=O)N(C[C@@H](Cc2ccccc2)NC(=O)OCc2ccccc2)[C@]1(Cc1ccccc1)C(=O)OCc1ccccc1`, the growth in the assay on HCT-15 colon was 41.6%; in the assay on HT29 colon it was 50.7%; with SNB-75 CNS, 61.1%; in the assay on SNB-19 CNS, 44.3%; in the assay on U251 CNS, 34.6%; in the assay with PC-3 prostate, 14.2%. Further, the growth with SK-MEL-5 melanoma was -6.61% (active); with UACC-62 melanoma, 43.3%; in the assay with LOX IMVI melanoma it was 51.8%; in the assay on SK-MEL-28 melanoma it was 63.9%; in the assay with EKVX NSCLC, 18.1%; in the assay on SN12C renal, 41.7%. The growth was 8.74% (active) in the assay with UO-31 renal; 21.4% in the assay with TK-10 renal; 22.3% in the assay with ACHN renal; 34.8% in the assay on CAKI-1 renal; -13.8% (active) in the assay with A498 renal; 67.3% in the assay with CCRF-CEM leukemia. The growth in the assay on MOLT-4 leukemia is 6.42% (active).

For `CN1CCN(c2ccc(Nc3ncc(Cl)c(NC[C@@H]4CCCO4)n3)cc2)CC1`, the growth in the assay with HCT-15 colon is 24.3%; in the assay on HT29 colon, 16%; with SNB-75 CNS, 6.49% (active); with SNB-19 CNS, 53.9%; with U251 CNS, 32.5%; with PC-3 prostate it was 30.7%. The growth in the assay with SK-MEL-5 melanoma was 31%; in the assay with UACC-62 melanoma, 38.5%; in the assay on LOX IMVI melanoma, 8.91% (active); in the assay with SK-MEL-28 melanoma, 50.9%; with EKVX NSCLC, 39%; in the assay with SN12C renal it was 28.2%. Moreover, the growth in the assay with UO-31 renal was -15.6% (active); with TK-10 renal, 23.6%; in the assay on ACHN renal, 1.78% (active); in the assay on CAKI-1 renal, 26.6%; in the assay on A498 renal, -25% (active); in the assay with CCRF-CEM leukemia it was 28%. Besides, in the assay with MOLT-4 leukemia, the growth was 16.8%.

For the molecule `COc1cc(/C=C2\C=C(c3ccccc3)N(CCc3ccccc3)C2=O)cc(OC)c1OC`, the growth is 94.1% in the assay on HCT-15 colon; 74.8% in the assay with HT29 colon; -6.74% (active) in the assay on SNB-75 CNS; 65.4% in the assay on SNB-19 CNS; 52.5% with U251 CNS; 76.2% with PC-3 prostate. Also, the growth in the assay on SK-MEL-5 melanoma is 57.7%; with UACC-62 melanoma, 56.1%; with LOX IMVI melanoma, 58.2%; with SK-MEL-28 melanoma it was 84.1%; in the assay with EKVX NSCLC, 69.2%; in the assay on SN12C renal it was 82%. Further, the growth with UO-31 renal was 69.2%; in the assay on TK-10 renal, 81.9%; with ACHN renal, 30.9%; in the assay on CAKI-1 renal, 80.1%; with A498 renal, 34.2%; in the assay on CCRF-CEM leukemia, 100%. The growth with MOLT-4 leukemia is 94.8%.

`CCCc1nc2ccccn2c1Nc1ccc(C(=O)NO)cc1`: the growth in the assay with HCT-15 colon is 89.8%; with HT29 colon it was 92.7%; in the assay with SNB-75 CNS, 82.2%; in the assay with SNB-19 CNS, 85%; in the assay with U251 CNS, 95.9%; with PC-3 prostate it was 83%. Moreover, the growth with SK-MEL-5 melanoma was 101%; in the assay on UACC-62 melanoma, 82.7%; in the assay with SK-MEL-28 melanoma, 95.7%; in the assay on SK-MEL-2 melanoma, 92.1%; with EKVX NSCLC, 100%; with UO-31 renal, 83.3%. For the same molecule, the growth was 94.7% with TK-10 renal; 91.8% in the assay on ACHN renal; 88.8% in the assay on CAKI-1 renal; 87.3% in the assay with A498 renal; 74.2% with CCRF-CEM leukemia.

On to `Cc1c(C)c2c(c(C)c1NC(=O)/C=C\C(=O)O)CCC(C)(CCCC(C)CCCC(C)CCCC(C)C)O2` (stereo not drawn), for which the growth in the assay on HCT-15 colon is 2.82% (active); with HT29 colon, 20.7%; in the assay with SNB-75 CNS, 33.2%; in the assay on SNB-19 CNS it was 78.1%; with U251 CNS, 60.2%; with PC-3 prostate it was 16.6%. For the same molecule, the growth in the assay on SK-MEL-5 melanoma is -97.7% (active); with UACC-62 melanoma it was 22.8%; in the assay on SK-MEL-28 melanoma, -10.6% (active); in the assay with SK-MEL-2 melanoma, 27%; with EKVX NSCLC, 74.3%; with SN12C renal, 50.6%. Moreover, the growth was 37.2% with UO-31 renal; 43.6% in the assay on TK-10 renal; 45.5% in the assay on ACHN renal; 46.8% with CAKI-1 renal; 13.6% with CCRF-CEM leukemia; 33.9% in the assay on MOLT-4 leukemia.
